Results as given in PubChem BioAssay AID431 (Sanford-Burnham Center for Chemical Genomics, 2006).
In all, about 63,000 compounds went through this assay and about 1,100 (1.7%) were called active.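 Rule for the calls: active = compounds whose percent cytotoxicity in the single-dose primary screen, scaled between solvent and toxic-drug controls, exceeds 50; inactive = the rest.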 The full list was thinned out, with actives kept by preference. Potency and affinity values are given separately.

assay: viability loss of HPDE-C7K cells – cell-based, fluorescence, HTS, primary screen (AID 431); details: HPDE-C7K KRASV12 cells, Alamar Blue viability, 48 h; at 10 µM; hits give high values;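 note: 0% = DMSO solvent wells and 100% = doxorubicin-treated wells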

| Structure (SMILES) | cytotoxicity |
| --- | --- |
| CCOC(=O)N1CCN(C(=O)Cn2nc(C)c3sc4ccccc4c3c2=O)CC1 | -5% (inactive) |
| Cc1ccc(C2(C)NC(=O)N(CC(=O)Nc3ccc4c(c3)OCO4)C2=O)cc1 (centres undefined) | -4.8% (inactive) |
| COc1ccc(NC(=O)Cn2nnc(-c3ccccc3NC(=O)c3cccs3)n2)cc1 | 9.5% (inactive) |
| O=C(NC1CCCCC1)n1c(=O)oc2ccccc21 | -35.5% (inactive) |
| Cc1cc(NC(=O)CSc2nc(-c3ccccc3)cs2)no1 | -7.6% (inactive) |
| CC(=NC1CCCC1)c1c(C)[nH]n(-c2nc3ccccc3s2)c1=O | -31.1% (inactive) |
| Cn1c(=O)c2c(nc(CN3CCN(C(=O)c4ccco4)CC3)n2CCc2ccccc2)n(C)c1=O | -4.3% (inactive) |
| Cn1cc(C(=O)N2CCN(C(=O)c3ccco3)CC2)c2c3ccccc3n(C)c2c1=O | -0.8% (inactive) |
| O=C(CSc1nc(O)cc(=O)n1-c1ccccc1)NCc1ccccc1 | -1% (inactive) |
| Cc1nnc2sc(-c3cccc(NC(=O)c4ccc(-c5cccc(Cl)c5)o4)c3)nn12 | -2.2% (inactive) |
| O=C(Cn1cc2c(n1)CCCCC2)N1CCCCC1 | 5.5% (inactive) |
| CC(=O)Nc1ccc(N(C(=O)c2cnccn2)C(C(=O)NC2CCCCC2)c2ccc(O)cc2)cc1 (centres undefined) | -16.5% (inactive) |
| CCOC(=O)CCCSc1nc2sc(C)c(C)c2c(=O)[nH]1 | 9.4% (inactive) |
| COc1cc(C2c3c(n[nH]c3C)C(=O)N2c2ccc(C)cc2)ccc1O (centres undefined) | 58% (active) |
| Cc1oc2cc(O)ccc2c(=O)c1Oc1ccccc1 | -6.1% (inactive) |
| CCOC(=O)C1CCN(C(=O)COc2ccc(Br)cc2)CC1 | 6.3% (inactive) |
| CCN=C1SC(C(N)=O)CC(=O)N1CC (centres undefined) | 0.6% (inactive) |
| CCOc1cc(C2c3c(n[nH]c3C)C(=O)N2c2ccc(Br)cc2)ccc1O (centres undefined) | 21.7% (inactive) |
| O=C(Nc1cc(C(F)(F)F)ccc1N1CCOCC1)c1c(F)c(F)c(F)c(F)c1F | 69.9% (active) |
| CCCC(c1nnnn1C(C)(C)CC)N(Cc1ccco1)Cc1cc2ccc(OC)cc2[nH]c1=O (centres undefined) | 55.7% (active) |
| Cc1ccc(N)c(C(O)(C(F)(F)F)C(F)(F)F)c1 | -9.9% (inactive) |
| COc1ccc2nc3c(cc2c1)c(NC(=O)c1cccs1)nn3CC(C)C | 52.8% (active) |
| N#Cc1c2c(c(=S)n(-c3ccccc3)c1N)CCCC2 | 0.5% (inactive) |
| COc1ccccc1NC(=O)C1=C(C)NC(SCC(=O)c2ccc(C)cc2)=C(C#N)C1c1ccco1 (centres undefined) | 38.3% (inactive) |

| Structure (SMILES) | cytotoxicity |
| --- | --- |
| CCOc1cc(C)c(Cl)cc1S(=O)(=O)n1nnc2ccccc21 | 52.2% (active) |
| Cn1nc(-c2ccc(Cl)cc2)c2cc(C(=O)NCCCN3CCOCC3)sc21 | 9.2% (inactive) |
| COc1cccc(N2CCN(Cc3coc4c(Cl)cc(Cl)cc4c3=O)CC2)c1 | 65% (active) |
| Cc1n[nH]c(C)c1Cc1ccc(C(=O)O)cc1 | -13.2% (inactive) |
| COc1ccc(CCNc2oc(COc3ccccc3F)nc2C#N)cc1 | 23.7% (inactive) |
| Cc1nc2ccc(C(=O)c3ccccc3)cc2[nH]1 | 1.1% (inactive) |
| COc1ccc(NC(=O)CSc2nnc(-c3ccccc3C)n2N)cc1OC | -2.1% (inactive) |
| COCC(=O)n1nc(-c2ccccc2)nc1NCc1ccc(F)cc1 | -6% (inactive) |
| CCn1c(=O)c(C(=O)NCCCO)c(O)c2ccccc21 | 70.7% (active) |
| CN1C(=O)CSc2ccc(NC(=O)N3CCC(N4CCCCC4)CC3)cc21 | -15.1% (inactive) |
| CCSC1=C(C#N)C2(CCCCC2)C(C#N)=C(N)N1 | 1.2% (inactive) |
| COc1cccc(N2CC(O)=C(c3nc4ccccc4c(=O)[nH]3)C2=N)c1 | 28% (inactive) |
| N#Cc1c(NC(=O)c2ccc(Br)o2)n(-c2ccccc2)c2nc3ccccc3nc12 | 58.7% (active) |
| Cc1sc2nc(SCC(=O)c3cccs3)n(Cc3ccco3)c(=O)c2c1C | 31.6% (inactive) |
| Cn1c(SCc2cc(=O)n3cc(Br)ccc3n2)nnc1C1COc2ccccc2O1 (centres undefined) | -2.9% (inactive) |
| CCC(CC)C(=O)Nc1cccc(C(=O)NCc2ccco2)c1 | -2.1% (inactive) |
| Cc1cc(NC(=O)COc2ccc(N(C)S(=O)(=O)c3ccccc3)cc2)no1 | -0.8% (inactive) |
| O=C(O)c1cccc(S(=O)(=O)N2CCCC2)c1 | -8.3% (inactive) |
| CCOC(=O)C1=C(C)NC(SCC(=O)Nc2cc(C)on2)=C(C#N)C1c1cccs1 (centres undefined) | 32.3% (inactive) |
| CCN(CC)c1ccc(NC(=O)Nc2cccc(C(C)=O)c2)cc1 | 16.4% (inactive) |
| O=C(NC1CCCCC1)C1CCN(S(=O)(=O)c2cccc3cccnc23)CC1 | -12.2% (inactive) |
| COc1cc(C2Nc3cccc4cccc(c34)N2)ccc1OC(C)=O | 50.8% (active) |
| Cc1nc(C)c(C(=O)NCc2ccc(Cl)cc2)o1 | -5.4% (inactive) |
| O=C(Nc1nc2c(s1)CCc1ccccc1-2)c1cccs1 | -14.1% (inactive) |

| Structure (SMILES) | cytotoxicity |
| --- | --- |
| CC(C)NC(=O)CN1CCN(c2ncccn2)CC1 | -7.7% (inactive) |
| CCSc1nnc([C@@H]2CCCN2C(=O)OC(C)(C)C)o1 | -8.4% (inactive) |
| COc1ccccc1NC(=O)c1ccc(-c2ccccc2F)o1 | -9% (inactive) |
| CCCCCOc1ccc(OC(=O)c2ccncc2)cc1 | -0.5% (inactive) |
| Cc1ccccc1CS(=O)(=O)CCC(=O)N1CCN(c2ccc(N3CCOCC3)nn2)CC1 | 3.2% (inactive) |
| CC(=O)NC(c1ccco1)c1ccc2cccnc2c1O (centres undefined) | 23.7% (inactive) |
| COc1ccc(C2C(C#N)=C(N)Oc3cc(O)ccc32)cc1OC (centres undefined) | -2.6% (inactive) |
| O=S(=O)(Nc1ccc(S(=O)(=O)N2CCCCC2)cc1)c1cccs1 | -10.1% (inactive) |
| Cc1ccccc1-n1c(C)nnc1SCC(=O)NCC1CCCO1 (centres undefined) | -1.6% (inactive) |
| O=C(c1c[nH]c2ccccc12)C(O)C(c1ccccc1)N1CCOCC1 (centres undefined) | -15.9% (inactive) |
| CCOc1ccc(-c2nnn(CC(=O)Nc3cc(OC)cc(OC)c3)n2)cc1OCC | -1.3% (inactive) |
| CC1CCCCC1NC(=O)CSc1nc2ccccc2c(=O)n1Cc1ccco1 (centres undefined) | -6.9% (inactive) |
| CCC(C)Sc1nnc(Cc2cc(=O)[nH]c(=O)[nH]2)n1-c1ccc(F)cc1 (centres undefined) | -12.7% (inactive) |
| C/C(CC1(O)/C(=N/O)CCc2nonc21)=N\O (centres undefined) | -0.9% (inactive) |
| Cc1ccc2nc(Nc3nc(C)cc(C(F)(F)F)n3)nc(C)c2c1 | -18.7% (inactive) |
| N#C/C(C(=O)N1CCOCC1)=C1\Nc2ccccc2S1 | 14.5% (inactive) |
| O=C(Nc1ccc2oc(=O)ccc2c1)c1cccnc1 | 7.9% (inactive) |
| CCc1ccc2[nH]c(=O)c(CN(Cc3ccc4c(c3)OCO4)Cc3nnnn3C3CCCC3)cc2c1 | 54.8% (active) |
| COc1ccc(-n2nnnc2-c2cccnc2)cc1 | 0.7% (inactive) |
| c1ccc(Nc2nc(N3CCOCC3)nc(N3CCOCC3)n2)cc1 | 5% (inactive) |
| CC(C)(C)Cc1nc(-c2ccccn2)no1 | -9.1% (inactive) |
| c1cc(CNc2ccc3c(c2)OCO3)ccn1 | -0.7% (inactive) |
| c1ccc2c(c1)[nH]c1c(N3CCCC3)ncnc12 | 20% (inactive) |
| C(=C\c1ccccc1)/CN1CCN(C(c2ccccc2)c2ccccc2)CC1 | 2.8% (inactive) |

| Structure (SMILES) | cytotoxicity |
| --- | --- |
| O=C(CC(c1ccccc1)c1cc(Cl)ccc1O)N1CCOCC1 (centres undefined) | 10.5% (inactive) |
| CCOC(=O)C1CCCN(c2nc3ccccc3nc2C(C#N)C(=O)OC(C)C)C1 (centres undefined) | -4.8% (inactive) |
| COc1ccc2c(c1)CC(C1(O)C(=O)Nc3ccccc31)C2=O (centres undefined) | -10.5% (inactive) |
| O=C(c1cc2ccccn2n1)N1CCCC1 | 8% (inactive) |
| O=C(O)C1C2C=CC3(CN(Cc4ccccn4)C(=O)C13)O2 (centres undefined) | 76.1% (active) |
| O=C(OC(C(=O)NCC1CCCO1)c1ccccc1F)c1ccco1 (centres undefined) | 8.7% (inactive) |
| COc1ccc(-c2cc(C(F)F)n3ncc(C(=O)N4CCN(C(=O)c5ccco5)CC4)c3n2)cc1 | 5.6% (inactive) |
| O=C(CSc1nnnn1-c1ccc2c(c1)OCCO2)c1cccc2c1OCCO2 | 10.2% (inactive) |
| OC(CNCc1ccco1)Cn1c2ccccc2c2ccccc21 (centres undefined) | 40.9% (inactive) |
| CCNc1sc(C(=O)c2cccs2)c(N)c1C#N | -11.8% (inactive) |
| CCOc1ccc(C(=O)N2CCN(c3ccccc3)CC2)cc1OCC | -18% (inactive) |
| CCCOc1c(OC)cccc1C1CC(=O)Nc2cc3c(cc21)OCCO3 (centres undefined) | 68.7% (active) |
| COc1cc(OC)cc(-n2nnnc2SCC(=O)N2CCCC2)c1 | -16% (inactive) |
| CCn1c2c(c3cc(Cl)ccc31)CCCC2=O | -6.2% (inactive) |
| COC(=O)c1sc(NC(=O)C2CCCO2)c(C(=O)OC)c1C (centres undefined) | 19.4% (inactive) |
| COc1ccc2[nH]c(=O)c(CN(C(=O)COc3ccccc3)C(C)C)cc2c1 | -31.9% (inactive) |
| CCc1ccc(-c2cn3nc(C)c(C)nc3n2)cc1 | -7.6% (inactive) |
| O=C(Nc1ccc(-c2noc(-c3cccs3)n2)cc1)c1cccnc1 | 52.5% (active) |
| CN1CCN(c2ncnc3c2sc2nc(N4CCCC4)c4c(c23)CC(C)(C)OC4)CC1 | -9.3% (inactive) |
| O=C(CN1C(=O)NC2(CCCc3ccccc32)C1=O)N1CCc2ccccc2C1 (centres undefined) | -21.3% (inactive) |
| COCCn1c(N)c(C(=O)NCC2CCCO2)c2nc3ccccc3nc21 (centres undefined) | 15.6% (inactive) |
| Cc1ccc2nc(NCc3ccccc3)[nH]c2c1 | 85% (active) |
